Screen size: about 310,000 compounds; about 14,000 (4.5%) showed an effect of 50% or more. Effects have a minus sign here. This excerpt belongs to a sample that is enriched for strong results.
Target: human ether-à-go-go-related gene (hERG) potassium channel (human, UniProt Q12809)
Experiment: primary screen, population patch clamp on CHO cells stably expressing hERG; higher = less effect of the substance
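Note: peak tail current of the secondary pulse compared with the same well before compound.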

Sequence of human ether-à-go-go-related gene (hERG) potassium channel (Q12809 whole entry, looked up): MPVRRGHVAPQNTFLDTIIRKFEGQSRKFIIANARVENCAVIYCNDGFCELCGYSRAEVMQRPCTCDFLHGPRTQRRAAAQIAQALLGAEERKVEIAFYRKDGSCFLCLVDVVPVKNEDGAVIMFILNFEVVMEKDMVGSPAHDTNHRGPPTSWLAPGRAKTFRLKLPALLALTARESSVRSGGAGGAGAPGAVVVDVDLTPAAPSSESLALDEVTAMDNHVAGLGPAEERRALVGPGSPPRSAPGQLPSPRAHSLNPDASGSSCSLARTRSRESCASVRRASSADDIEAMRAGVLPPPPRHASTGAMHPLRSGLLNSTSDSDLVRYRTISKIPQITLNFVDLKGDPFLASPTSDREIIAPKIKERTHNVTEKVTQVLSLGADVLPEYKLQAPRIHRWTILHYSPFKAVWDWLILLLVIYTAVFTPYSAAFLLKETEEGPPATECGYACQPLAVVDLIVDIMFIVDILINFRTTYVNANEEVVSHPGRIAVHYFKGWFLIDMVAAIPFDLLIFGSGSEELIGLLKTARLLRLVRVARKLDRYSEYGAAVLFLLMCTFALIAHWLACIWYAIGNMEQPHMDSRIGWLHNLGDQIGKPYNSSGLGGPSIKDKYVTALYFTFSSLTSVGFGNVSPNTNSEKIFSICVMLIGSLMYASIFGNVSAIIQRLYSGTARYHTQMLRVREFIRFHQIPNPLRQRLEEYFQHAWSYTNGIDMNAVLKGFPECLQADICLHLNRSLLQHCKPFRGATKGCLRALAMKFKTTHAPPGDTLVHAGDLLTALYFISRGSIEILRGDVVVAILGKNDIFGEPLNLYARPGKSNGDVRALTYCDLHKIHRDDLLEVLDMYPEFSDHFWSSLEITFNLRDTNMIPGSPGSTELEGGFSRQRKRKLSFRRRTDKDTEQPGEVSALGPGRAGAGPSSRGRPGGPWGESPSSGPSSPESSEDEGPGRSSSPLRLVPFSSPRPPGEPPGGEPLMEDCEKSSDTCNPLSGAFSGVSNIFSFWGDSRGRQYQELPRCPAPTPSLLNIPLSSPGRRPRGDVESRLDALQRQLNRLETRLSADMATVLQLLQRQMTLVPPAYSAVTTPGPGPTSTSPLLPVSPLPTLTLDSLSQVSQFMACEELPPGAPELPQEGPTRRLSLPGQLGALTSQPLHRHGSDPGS

| Structure (SMILES) | hERG current change (%, negative = inhibition) at 10uM |
| --- | --- |
| COc1ccc(CN2C(=O)C(C)S/C2=N/N=C/c2ccco2)cc1 (stereo not shown) | 6.37% |
| Cc1cccc(OCC(O)CN2C(C)(C)CC(O)CC2(C)C)c1 (stereo not shown) | -33.2% |
| CC1CN(C2=Nc3cccc4cccc2c34)CC(C)O1 (stereo not shown) | -47.6% |
| COCCn1c(SCC(=O)N2CCCc3ccccc32)nc2cccnc21 | -16.5% |
| CC(C)NCCCCOc1ccccc1-c1ccccc1.O=C(O)C(=O)O | -32.9% |
| O=C(OCC(=O)N1CCCC1=O)C1CCN(S(=O)(=O)c2c(Cl)cccc2Cl)CC1 | -36.1% |
| COc1ccc(NC(=O)CSc2ccc3nnc(-c4ccccn4)n3n2)cc1 | -20.9% |
| COc1cc(NC(=O)CSCc2ccccc2)c(C(=O)O)cc1OC | 11.2% |
| Cc1cc(C)c(OCCCCN(C)C)c(Br)c1.O=C(O)C(=O)O | -41.5% |
| CCCCc1cc(=O)oc2cc(C)cc(OCC(=O)NCc3cccnc3)c12 | -54.1% |
| Cc1cc(OC2CCCCC2)nc(NCc2ccccc2)n1 | 1.82% |
| CCNC(=S)N(CCc1ccccc1C)Cc1cc2cc(OC)c(OC)cc2[nH]c1=O | -22.3% |
| CCN(CC)c1ccc(CN2CC=C(c3ccc(F)cc3)CC2)cc1 | -78.4% |
| Cc1oc(-c2ccccc2F)nc1CN1CCC(C(=O)NCc2ccco2)CC1 | -38% |
| CSc1cccc(CN2CCC(CO)(Cc3ccccc3)CC2)c1 | -44.8% |
| COc1ccc(CC(=O)Nc2c(C(N)=O)oc3ccccc23)cc1OC | 11.4% |
| CN1CCN(CC(=O)Nc2ccc(Cl)cc2C(=O)c2ccccc2)CC1 | -77.2% |
| CC1(C)OC(C)(C)/C(=C/Nc2ccccc2)C1=O | 10.2% |
| Cc1occc1-c1nnc(SCC(=O)Nc2ccccc2)n1C | 9.72% |
| CCn1c(SCc2cccc(C)c2)nnc1-c1ccc(C)cc1 | -63.7% |
| CCCCNC(=O)c1cn(CC)c2ccc(S(=O)(=O)N3CCCCCC3)cc2c1=O | 7.01% |
| Cc1ccnc2nc(C(=O)Nc3ccc4c(c3)OCO4)nn12 | -2.98% |
| CCN(CC)CCOC(=O)c1ccc(Cl)cc1Cl.Cl | -55.4% |
| CCN1/C(=C/C=C/c2sc3ccccc3[n+]2CC)Sc2ccccc21.[I-] | -73.8% |
| O=C(CCC1CCCCC1)NCCN1C2=NC[C@@H](Cc3ccccc3)N2C[C@H]1Cc1ccc(O)cc1 | -69.3% |
| O=C1CCCN1CC(O)CS(=O)(=O)c1ccc(Cl)cc1 (stereo not shown) | 16.7% |
| Cc1cc(C(=O)NC2CC(C)(C)Cc3c2cnn3-c2ccc(F)cc2)no1 (stereo not shown) | -32.8% |
| COc1ccc(C(=O)NCC(=O)N2CCN(C(=O)c3ccco3)CC2)cc1 | -13.7% |

| Structure (SMILES) | hERG current change (%, negative = inhibition) at 10uM |
| --- | --- |
| COc1ccc(/C=C/C(=O)NC(=S)N2C[C@H]3C[C@H](C2)c2cccc(=O)n2C3)cc1OC | 6.67% |
| COC(=O)CN(C#N)c1nc(NCc2ccccc2)nc(OC)n1 | -1.33% |
| Cc1cccn2c(=O)c3cc(C(=O)NC4CCCC4)c(=N)n(CCCN4CCOCC4)c3nc12 | -74.7% |
| CCOC(=O)c1cc2nc(-c3ccccc3)cc(C)n2n1 | 5.61% |
| O=C(Nc1ccccc1)C1CCN(C(=O)c2ccc([N+](=O)[O-])cc2)CC1 | -71.4% |
| Cc1ccc(-n2[nH]c(C)c(C=Nc3ccc(S(=O)(=O)N4CCOCC4)cc3)c2=O)c(C)c1 | -7.6% |
| CCOc1ccc(Br)cc1CNCCN1CCOCC1 | 1.31% |
| O=C(NCC(=O)N(CC1CCCO1)C1(C(=O)NC2CCCC2)CCCCC1)c1ccccc1 (stereo not shown) | 3.96% |
| O=C(O)c1ccc(CSc2nnc(-c3cccnc3)n2-c2ccc(Br)cc2)cc1 | 15.1% |
| CC(C)(C)C(=O)C[n+]1ccc(C(N)=O)cc1.[Br-] | 0.811% |
| CCCCC1(C(=O)OCC)NC(c2ccc(O)cc2)C2C(=O)N(c3ccccc3)C(=O)C21 (stereo not shown) | -3.73% |
| COc1ccc(C(=O)CCN2CCCC(C)C2)cc1.Cl (stereo not shown) | -26.2% |
| CN(C)c1cccc(NC(=O)c2ccco2)c1 | -73.3% |
| CCCCc1nnc(NC(=O)C23CC4CC(CC(NC(C)=O)(C4)C2)C3)s1 | -1.81% |
| CCOc1ccc(NC(=O)CSc2ccc3nnc(-c4ccccn4)n3n2)cc1 | -54.3% |
| CCn1c(=S)sc2c(=O)n(CC(=O)NCCCc3ccccc3)c(C)nc21 | 18.8% |
| O=C1COc2ccc(C(=O)CSc3ccccc3C(=O)O)cc2N1 | 12.1% |
| CCC(Sc1nc2cc3c(cc2c(=O)n1Cc1ccco1)OCO3)C(=O)NCCOC (stereo not shown) | -63.6% |
| Cc1c(N=Cc2nc3ccccc3[nH]2)c(=O)n(-c2ccccc2)n1C | 5.52% |
| O=C1NCCCC1C(=O)N/N=C/c1ccccc1 (stereo not shown) | -4.35% |
| COc1ccccc1CN1C[C@@H]2C[C@@H](c3ccc(C)cc3)N3CCC[C@@]23C1=O | -43.6% |
| O=C(CCCN1C(=O)CSc2ncccc21)N1CCN(Cc2ccccc2)CC1 | 6.42% |
| CN(C)CCNc1ncnc2ccccc12.Cl | 7.66% |
| C=CCNC1=C(Cl)C(=O)c2ccccc2C1=O | 4.26% |
| CCCS(=O)(=O)N1CCN(S(=O)(=O)c2ccc(F)cc2)CC1 | 10.6% |
| N#Cc1ccc(COC(=O)c2ccc3c(c2)OCO3)cc1 | -27.4% |
| CCC1=C(OC(=O)N(CC)CC)N2C(=O)OC(=NCc3ccccc3)[C@]2(C)[C@H]2C1=CC[C@H]1C(=O)NC(=O)[C@H]12 | -6.14% |
